Screening results: PubChem, NMMLSC
Most compounds without a hit are left out; they make up all but 3.5% or so of the library.
Bead autofluor: compound fluorescence in toxin protease inhibitor counterscreen | AID 624483 | compound autofluorescence counterscreen, microsphere flow cytometry; stronger effect = higher value | fluorescence intensity (test concentration not listed) | 360,000 compounds, 3.1% hits; in the data active means fluorescence intensity above about 16000; inconclusive means no clear call, values can overlap the other calls
Anthrax LF inh2: inhibitors of Bacillus anthracis lethal factor protease; P15917; multiplex microsphere protease cleavage assay, LF; inhibition, % at 10 µM; 360,000 compounds, 0.12% hits; AID 588501; further: plate controls were buffer without enzyme for full effect and enzyme alone for no effect
BoNT-A LC inh2: blocks Botulinum neurotoxin A light chain protease | multiplex microsphere protease substrate cleavage, flow cytometry | inhibition, % at 10 µM | 360,000 compounds, 0.17% hits | AID 588499; further: plate controls were buffer without enzyme for full effect and enzyme alone for no effect
BoNT F protease: inhibitors of Botulinum neurotoxin F light chain protease; inhibition, % at 10 µM; 360,000 compounds, 0.22% hits; AID 588497; Multiplex microsphere protease cleavage assay, flow cytometry; in the data active means inhibition above about 35%, passing the limit was not always enough; inconclusive means no clear call, values can overlap the other calls; further: plate controls were buffer without enzyme for full effect and enzyme alone for no effect
Active calls of the source: *; ? = inconclusive. Unless noted, no stated cut-off is given here; in the data, active means inhibition above about 30%; inconclusive means no clear call, values can overlap the other calls; inactive means below that.

SMILES	Bead autofluor	Anthrax LF inh2	BoNT-A LC inh2	BoNT F protease
CC1CCc2c(sc(NC(=O)C(=O)NCc3ccco3)c2C#N)C1 (configuration not stated)	20783*	-10.3	?	9.5
CCN(CC(=O)Nc1ccc2c(c1)OCCO2)CC(=O)Nc1ccc2c(c1)OCO2	4394	-0.7	-0.5	5.9
O=C(O)COc1ccccc1C=NNC(=O)c1ccccc1NS(=O)(=O)c1cccs1	3455	0.6	-0.1	2.9
O=c1[nH]c(=S)[nH]cc1Oc1ccc(Cl)cc1	3992	0.9	0.1	1.6
Cc1cc(C(=O)CSc2nnc(-c3ccccc3)n2C)c(C)n1C	22200*	-13.2	-0.5	-2.9
O=C(CSc1nc2ccccc2[nH]1)N1CCCCC1	21788*	3.4	1.7	2.4
O=C(c1csc2ccccc12)N1CCCCCC1	20758*	1.5	-1.8	-1.7
CC(C)[C@H](NC(=O)Nc1ccc2c(c1)OCCO2)C(=O)O	20779*	-1.5	-0.6	1.3
CC(C)(O)C1=NOC(c2ccccc2)C1 (configuration not stated)	16732*	-3.3	-0.1	1.4
Cc1cc(Cl)ccc1OCC(=O)NCc1ccncc1	8121	-4.6	-0.2	-3.3
O=C(NNc1ccccc1[N+](=O)[O-])Nc1ccccc1	20435*	0.5	?	-0.7
CC1CN(CCOc2ccccc2C(C)C)CC(C)O1 (configuration not stated)	3184	-12.7	0.0	?
COc1c(C)cc(C(O)c2ncc(-c3ccccc3C(F)(F)F)[nH]2)cc1C (configuration not stated)	3589	-2.8	-0.2	-1.5
COc1cccc(NC(=O)C(C)C)c1	3571	-0.6	-0.3	4.3
CCN(CC)Cc1nc2nc(Cl)c(Cl)nc2[nH]1	3928	-8.4	-0.1	-7.0
COCCN(CCOC)Cc1cc(=O)oc2cc(C)cc(C)c12	4231	-1.0	-0.1	-1.3
CCOc1ccc(C(=O)NC(C)CCc2ccccc2)cc1 (configuration not stated)	4025	12.8	-3.4	-7.6
O=C(CSc1nnnn1C1CCCCC1)N1c2ccccc2Sc2ccccc21	19588*	-1.3	?	5.0
N#Cc1ccsc1NC(=O)CSc1nncs1	3807	-3.6	-0.3	-5.9
CNC(=O)NC1CCCCc2sccc21 (configuration not stated)	16866*	-2.0	-0.1	-3.4
c1ccc(CNc2ncnc3c2oc2ccccc23)nc1	22122*	-3.6	?	-0.9
Cc1cc(N2CCN(C)CC2)nc2ccc(NC(=O)CCC(=O)NCCC3=CCCCC3)cc12	21266*	-1.3	-2.1	-5.9
C=CCn1c(SCC(=O)c2cc(C)n(C(C)COC)c2C)nc2sc(C)c(C)c2c1=O (configuration not stated)	19713*	-17.5	?	3.8
CCN1C[C@@H]2[C@@H]3C(=O)N(C)C(=O)[C@@H]3[C@](C)(C(=O)OC)N2C1=NC	3841	-1.5	-0.1	-5.7
Cc1ccc2cc(C(c3nnnn3CC3CCCO3)N3CCc4ccccc4C3)c(=O)[nH]c2c1 (configuration not stated)	22554*	1.4	2.1	3.4
SMILES	Bead autofluor	Anthrax LF inh2	BoNT-A LC inh2	BoNT F protease
CC(C)CC(=O)Nc1nnn(C)n1	18519*	-7.1	4.4	6.6
O=C1CC(N2CCC(c3nc4ccccc4s3)CC2)C(=O)N1Cc1ccccc1 (configuration not stated)	23583*	-5.2	-1.3	-2.3
Cc1nn(Cc2ccc(Cl)cc2Cl)c(C)c1NC(=O)c1nn(C)cc1Cl	10190	-1.4	-0.2	-4.6
COc1ccc2c(Cl)c(C(=O)N/N=C/c3ccc4c(c3)OCO4)sc2c1	4891	-14.2	-3.6	-77.2
COc1ccc(-c2[nH]nc3c2C(c2ccccc2OC(=O)N2CCOCC2)C(C#N)=C(N)O3)cc1 (configuration not stated)	20595*	-0.9	0.4	0.1
CCC(C)C(CO)NCCCn1cnc2c(OCc3ccccc3)ncnc21 (configuration not stated)	2939	3.0	-0.1	1.8
O=C(c1ccc(Cl)c(Cl)c1)N1CCC(=O)N([C@H](COCc2cccc(C(F)(F)F)c2)Cc2ccccc2)CC1	5532	1.6	0.3	-6.0
NC(Cc1ccc(C(F)(F)F)cc1)c1csc(NC(=O)Nc2ccccc2Oc2ccccc2)n1 (configuration not stated)	3877	3.8	-0.1	-9.6
O=C(CCCSc1nc2ccccc2[nH]1)N1CCN(c2ccccc2)CC1	20365*	-0.1	4.8	5.5
COc1ccccc1NC(=O)N(C)C[C@@H]1OCc2cnnn2CCCC(=O)N([C@@H](C)CO)C[C@@H]1C	3704	-4.5	-0.5	-1.0
COCCNC(=O)COc1ccc(Br)cc1Cl	2459	-1.6	0.1	2.9
COc1ccc(C2C(C(=O)OCC3CCCO3)=C(C)NC3=C2C(=O)CC(c2ccco2)C3)cc1O (configuration not stated)	23267*	-2.4	-0.5	-1.1
O=C(COC(=O)CN1C(=O)c2ccccc2C1=O)Nc1ccccc1C(F)(F)F	3923	-5.8	-0.3	4.3
Cc1ccc(NC(=O)CSC2=C(C#N)C(c3ccc4c(c3)OCO4)CC(=O)N2)cc1C (configuration not stated)	22137*	-6.7	2.0	4.4
Cc1ccc(CSc2nnc(-c3ccco3)n2N)cc1	23093*	-1.7	-0.3	1.1
CCCCn1nnnc1C(c1cc2ccccc2o1)N1CCN(CC(=O)N2CCCC2)CC1 (configuration not stated)	5412	-2.7	-0.7	-2.4
COc1cc(C(=S)N2CCCCC2)ccc1O	7223	-4.3	-0.4	-7.6
N#Cc1cccc(NC(=O)c2cc(C3CCCCN3C(=O)CCCc3ccccc3)on2)c1 (configuration not stated)	2759	-0.1	0.6	1.0
CCOc1ccc(NC(=O)Cn2sc3nc(C)cc(C)c3c2=O)cc1	?	-4.4	-1.4	-13.6
Nc1cc(N)nc(SCC(=O)Nc2ccccc2)n1	5387	-1.0	-2.7	-41.2
COc1ccc(C(=O)Nc2cccc3cccnc23)cc1OC	23720*	-1.0	0.4	-3.5
CC(C)C[C@H]1CN(CCCC[C@@H]2CNC(=O)C(=O)N2Cc2ccccc2)C(=O)C(=O)N1CCc1ccccc1	5688	-2.0	-0.5	1.4
Cc1cc(N2CCN(C(c3ccnc4ccccc34)c3nnnn3-c3c(C)cccc3C)CC2)c2ccccc2n1 (configuration not stated)	6095	-3.8	-0.6	-4.4
CC(C)(C)c1nc(CN2CCCCC2)cc(CN2CCCCC2)c1O	4682	-6.2	-0.2	1.4
CCN(CC)C(=O)c1cccc(-c2csc(C(O)c3cccc(OC)c3)n2)c1 (configuration not stated)	3762	-6.5	0.0	0.0
Clc1cccc(OCCN2CCOCC2)c1	16577*	-2.4	0.1	-3.1
CCOC(=O)CSc1nnc(NCC(=O)OC)c(=O)[nH]1	21379*	0.5	-5.6	-6.8
